In PubChem BioAssay AID1159580 (chemical genetic matrix, 2015):
Values joined by “and” are separate entries in the source; they are usually repeats but may differ in a detail not shown here. Identical values can stand only once. Screen size: about 5,500 compounds; about 2,000 (36%) were called active. Roughly 18% stayed inconclusive and do not appear here. Cut-off read from the data, not from the text of the source: active = normalized growth mostly below about 0.91 (no sharp cut-off); inconclusive = no clear call, values can overlap the other calls; inactive = mostly above about 0.92. Some of the results follow.

Test: chemical genetic growth profiling, strain panel (AID 1159580);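 note: tested at 20 µM; growth read once vehicle control cultures reached saturation at 30 °C; 1 = growth at the plate median or of vehicle wells; lower values mean less growth of the strain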
Details: growth OD

Measured: normalized growth

CC(C)C(=O)Nc1ccc([N+](=O)[O-])c(C(F)(F)F)c1
active: S. cerevisiae deletion strains, locus YKR001C, strain vps1, stronger effect = lower value 0.837
inactive: S. cerevisiae deletion strains, locus YKL009W, strain mrt4, stronger effect = lower value 0.984 | S. cerevisiae deletion strains, locus YKL068W, stronger effect = lower value 0.984 | S. cerevisiae deletion strains, locus YKL085W, strain MDH1 (second series), stronger effect = lower value 0.987 | S. cerevisiae deletion strains, locus YKL085W, strain MDH1, stronger effect = lower value 0.987 | S. cerevisiae deletion strains, locus YKL160W, strain elf1, stronger effect = lower value 1 | S. cerevisiae deletion strains, locus YKL190W, strain CNB1, stronger effect = lower value 0.992 | S. cerevisiae deletion strains, locus YKR026C, strain gcn3, stronger effect = lower value 1.01 | S. cerevisiae deletion strains, locus YKR091W, strain srl3, stronger effect = lower value 1.01 | S. cerevisiae deletion strains, locus YLL001W, strain dnm1, stronger effect = lower value 1.03 | S. cerevisiae deletion strains, locus YLL026W, stronger effect = lower value 1.02 | S. cerevisiae deletion strains, locus YLL041C, strain sdh2, stronger effect = lower value 1.01 | S. cerevisiae deletion strains, locus YLR027C, strain aat2, stronger effect = lower value 1.02 | S. cerevisiae deletion strains, locus YLR039C, strain RIC1, stronger effect = lower value 0.826 | S. cerevisiae deletion strains, locus YLR058C, strain SHM2, stronger effect = lower value 0.99 | S. cerevisiae deletion strains, locus YLR102C, strain apc9, stronger effect = lower value 0.968 | S. cerevisiae deletion strains, locus YLR113W, strain HOG1, stronger effect = lower value 0.93 | S. cerevisiae deletion strains, locus YLR221C, strain rsa3, stronger effect = lower value 1.04 | S. cerevisiae deletion strains, locus YLR258W, strain gsy2, stronger effect = lower value 1.02 | S. cerevisiae deletion strains, locus YLR262C, strain YPT6 (second series), stronger effect = lower value 1.01 | S. cerevisiae deletion strains, locus YLR262C, strain YPT6, stronger effect = lower value 0.899 | S. cerevisiae deletion strains, locus YLR268W, strain sec22, stronger effect = lower value 0.96 | S. cerevisiae deletion strains, locus YLR320W, strain mms22, stronger effect = lower value 1.03 | S. cerevisiae deletion strains, locus YLR330W, strain CHS5, stronger effect = lower value 0.987 | S. cerevisiae deletion strains, locus YLR342W, strain FKS1 (second series), stronger effect = lower value 0.96 | S. cerevisiae deletion strains, locus YLR342W, strain FKS1, stronger effect = lower value 1.01 | S. cerevisiae deletion strains, locus YLR357W, strain rsc2, stronger effect = lower value 1.09 | S. cerevisiae deletion strains, locus YLR370C, strain arc18, stronger effect = lower value 1.03 | S. cerevisiae deletion strains, locus YLR371W, strain rom2, stronger effect = lower value 0.974 | S. cerevisiae deletion strains, locus YLR384C, strain iki3, stronger effect = lower value 1.03 | S. cerevisiae deletion strains, locus YLR418C, strain cdc73, stronger effect = lower value 0.896 | S. cerevisiae deletion strains, locus YML016C, strain PPZ1, stronger effect = lower value 0.981 | S. cerevisiae deletion strains, locus YML032C, strain rad52, stronger effect = lower value 0.974 | S. cerevisiae deletion strains, locus YML120C, strain ndi1, stronger effect = lower value 1.01 | S. cerevisiae deletion strains, locus YML124C, strain tub3, stronger effect = lower value 0.972 | S. cerevisiae deletion strains, locus YMR058W, strain fet3, stronger effect = lower value 1.03 | S. cerevisiae deletion strains, locus YMR078C, strain ctf18, stronger effect = lower value 0.976 | S. cerevisiae deletion strains, locus YMR125W, strain sto1, stronger effect = lower value 1.03 | S. cerevisiae deletion strains, locus YMR129W, stronger effect = lower value 1.02 | S. cerevisiae deletion strains, locus YMR205C, strain PFK2, stronger effect = lower value 1.02 | S. cerevisiae deletion strains, locus YMR223W, strain ubp8, stronger effect = lower value 0.982 | S. cerevisiae deletion strains, locus YMR231W, strain pep5, stronger effect = lower value 1.03 | S. cerevisiae deletion strains, locus YMR263W, strain SAP30, stronger effect = lower value 0.982 and 1 | S. cerevisiae deletion strains, locus YMR307W, strain GAS1, stronger effect = lower value 0.832 | S. cerevisiae deletion strains, locus YNL067W, strain RPL9B, stronger effect = lower value 0.99 | S. cerevisiae deletion strains, locus YNL071W, strain lat1, stronger effect = lower value 1.02 | S. cerevisiae deletion strains, locus YNL128W, strain TEP1, stronger effect = lower value 1.01 | S. cerevisiae deletion strains, locus YNL153C, strain GIM3, stronger effect = lower value 0.99 and 0.977 | S. cerevisiae deletion strains, locus YNL175C, strain NOP13, stronger effect = lower value 0.977 | S. cerevisiae deletion strains, locus YNL183C, strain NPR1, stronger effect = lower value 0.91 | S. cerevisiae deletion strains, locus YNL197C, strain WHI3, stronger effect = lower value 0.968 | S. cerevisiae deletion strains, locus YNL209W, strain ssb2, stronger effect = lower value 1.01 | S. cerevisiae deletion strains, locus YNL224C, strain SQS1, stronger effect = lower value 0.96 | S. cerevisiae deletion strains, locus YNL233W, strain BNI4, stronger effect = lower value 0.955 | S. cerevisiae deletion strains, locus YNL248C, strain rpa49, stronger effect = lower value 1.06 | S. cerevisiae deletion strains, locus YNL250W, strain rad50, stronger effect = lower value 0.989 | S. cerevisiae deletion strains, locus YNL271C, strain bni1, stronger effect = lower value 0.975 | S. cerevisiae deletion strains, locus YNL298W, strain CLA4, stronger effect = lower value 0.978 | S. cerevisiae deletion strains, locus YNL307C, strain MCK1, stronger effect = lower value 0.958 | S. cerevisiae deletion strains, locus YNL322C, strain KRE1 (second series), stronger effect = lower value 1.02 | S. cerevisiae deletion strains, locus YNL322C, strain KRE1, stronger effect = lower value 0.997 and 1.04 | S. cerevisiae deletion strains, locus YNR049C, strain mso1, stronger effect = lower value 1.02 | S. cerevisiae deletion strains, locus YNR052C, strain pop2, stronger effect = lower value 0.978 | S. cerevisiae deletion strains, locus YOL006C, strain TOP1, stronger effect = lower value 0.851 | S. cerevisiae deletion strains, locus YOL012C, strain htz1 1.09 | S. cerevisiae deletion strains, locus YOL147C, strain pex11, stronger effect = lower value 0.978 | S. cerevisiae deletion strains, locus YOR001W, strain rrp6, stronger effect = lower value 1.05 | S. cerevisiae deletion strains, locus YOR061W, strain CKA2, stronger effect = lower value 0.987 | S. cerevisiae deletion strains, locus YOR069W, strain VPS5, stronger effect = lower value 0.99 | S. cerevisiae deletion strains, locus YOR070C, strain gyp1, stronger effect = lower value 1 | S. cerevisiae deletion strains, locus YOR080W, strain dia2, stronger effect = lower value 1.03 | S. cerevisiae deletion strains, locus YOR083W, strain WHI5 (second series), stronger effect = lower value 0.9 | S. cerevisiae deletion strains, locus YOR083W, strain WHI5, stronger effect = lower value 0.999 | S. cerevisiae deletion strains, locus YOR106W, strain vam3, stronger effect = lower value 1.04 | S. cerevisiae deletion strains, locus YOR136W, strain idh2, stronger effect = lower value 0.981 | S. cerevisiae deletion strains, locus YOR144C, strain elg1, stronger effect = lower value 0.966 | S. cerevisiae deletion strains, locus YOR184W, strain ser1, stronger effect = lower value 0.939 | S. cerevisiae deletion strains, locus YOR231W, strain MKK1, stronger effect = lower value 0.952 | S. cerevisiae deletion strains, locus YOR265W, strain rbl2, stronger effect = lower value 1 | S. cerevisiae deletion strains, locus YOR270C, strain vph1, stronger effect = lower value 1.03 | S. cerevisiae deletion strains, locus YOR290C, strain snf2, stronger effect = lower value 1.02 | S. cerevisiae deletion strains, locus YOR316C, strain cot1, stronger effect = lower value 0.977 | S. cerevisiae deletion strains, locus YPL051W, strain arl3, stronger effect = lower value 1 | S. cerevisiae deletion strains, locus YPL055C, strain LGE1, stronger effect = lower value 0.953 and 1.01 | S. cerevisiae deletion strains, locus YPL078C, strain atp4, stronger effect = lower value 1 | S. cerevisiae deletion strains, locus YPL106C, strain sse1, stronger effect = lower value 1.01 | S. cerevisiae deletion strains, locus YPL240C, strain hsp82, stronger effect = lower value 1 | S. cerevisiae deletion strains, locus YPL241C, strain CIN2, stronger effect = lower value 0.985 and 1 | S. cerevisiae deletion strains, locus YPL256C, strain CLN2, stronger effect = lower value 0.991 | S. cerevisiae deletion strains, locus YPR119W, strain clb2, stronger effect = lower value 0.973 | S. cerevisiae deletion strains, locus YPR141C, strain kar3, stronger effect = lower value 0.98 | S. cerevisiae deletion strains, locus YPR163C, strain tif3, stronger effect = lower value 0.987 | S. cerevisiae deletion strains, locus YPR167C, strain met16, stronger effect = lower value 0.984 | S. cerevisiae deletion strains, strain wtn01, stronger effect = lower value 0.954 | S. cerevisiae strains, strain wild type, stronger effect = lower value 0.986
